The values that follow come from PubChem BioAssay (NCI).

The panel holds about 83,000 compounds, 20% with a hit somewhere; the sample as a whole holds those more often.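 Treatment: one concentration, 48 hours, 96-well format. Scoring: percent growth, with anything below 10 considered active.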 Activity calls are given as the source filed them.

This assay has as its system MDA-MB-468 breast. Nature of the assay: NCI-60 one-dose screen, 48 h (100 = growth as untreated, 0 = no growth, -100 = all killed). Particulars: 10 µM unless noted.
Consider `COc1cc(OC)c(/C=C/S(=O)(=O)Cc2ccc(OC)c(NC(=O)CCC(=O)NO)c2)c(OC)c1`, for which the growth was 40.4% (inactive).
Next, `CCCCOc1nc2ccccc2cc1C1CNC(=O)c2ccccc2N1` (stereo unspecified): -1.81% (active).
In the case of `COc1ccc(/C(C)=C(\c2ccc(Cl)cc2)c2ccc(OCCN(C)C)cc2)cc1F`, the growth was 66.2% (inactive).
To `Nc1ccc2ccc(N)cc2c1` belongs 75.8% (inactive); to `CCCCCCCNC(=O)CCCNc1ncnc2c1ncn2-c1cccc(C(C)O)c1` (stereo unspecified), 59.7% (inactive).
To `Nc1nc(N)c2c(n1)NC(c1ccccc1)CC(c1ccc(Nc3nc(NCCO)nc(Nc4ccc(Cl)cc4)n3)cc1)=N2` (stereo unspecified) belongs -70.1% (active).
To `CN1CCN(c2ccc(N3Cc4ccccc4OC4=C3C(=O)c3c(O)ccc(O)c3C4=O)cn2)CC1` belongs -60.1% (active).
Consider `Cc1ccc(C(=O)c2ccc(CC(=O)N=Nc3c(O)[nH]c4ccc(Br)cc34)n2C)cc1`, for which the growth was 96.6% (inactive).
Next, `CN(C)CC(C)(CN(C)C)C(=O)/C=C/c1c(Cl)cccc1Cl`: -82.6% (active); `COc1ccc(-c2cc(-c3nnc(SCC(=O)Nc4ccc(/C(C)=N\O)cc4)o3)c3ccccc3n2)cc1`: 106% (inactive); `CC12CC(C#N)CCC1O2` (stereo unspecified): 111% (inactive).
Consider `COc1cc2c(Oc3ccc4[nH]c(C)cc4c3F)ncnc2cc1OCCCN1CCCC1`, for which the growth was 99.4% (inactive).
Next, `COc1cc2nc3c(=O)n(-c4ccc(C#N)cc4)cnn3c(=O)c2cc1OC`: 97.4% (inactive); `C=CC[n+]1c(/C=C/C=C2\N(C)c3ccccc3C2(C)C)sc2ccc(OC)cc21`: -5.71% (active).
Next, `CCc1ccccc1-n1c(N)c(C#N)c(-c2ccc(Cl)cc2)c(C#N)c1=O`: 98.8% (inactive); `CCOC(=O)[C@H](CSSc1ncnc2cc[nH]c12)NC(=O)[C@@H](C)c1ccc2cc(OC)ccc2c1`: 5.8% (active); `O=C(N/N=C/c1cc(Cl)ccc1O)c1ccccc1Nc1ccnc(C(F)(F)F)c1`: 12.8% (inactive).
For the molecule `C[C@@H]1N=C(c2ccc3ccccc3c2)Nc2nc3ccccn3c2C1=O`, the growth is 50.5% (inactive).
To `Cc1cccc(-c2cn3ccnc3c(-c3ccc4ncn(Cc5ccccc5)c4c3)n2)c1` belongs 83.4% (inactive).
For `Clc1ccc2c(NCCCNCc3ccc4c(c3)OCO4)ccnc2c1`, the growth is -11.9% (active).
As to `COc1ccc(NC(=O)c2sc3nc(C)c(C(=O)/C=C/c4ccccc4)cc3c2N)cc1`, the growth was 44.4% (inactive).
To `CCc1ccc(Oc2c(-c3ccc(OCc4ccc(Cl)cc4)cc3O)n[nH]c2C(F)(F)F)cc1` belongs 13.1% (inactive).
`Cc1ccc(C(=O)C2=Cc3cc4ccccc4n3Cc3cnnn32)cc1`: the growth is 100% (inactive).
`CNC(=O)c1cc(Oc2ccc(NC(=O)Nc3ccc(Cl)c(OC4CCCCC4)c3)c(F)c2)ccn1`: the growth is 15.5% (inactive).
For the molecule `CC(C)C1C2=C(NCCN1C(=O)c1ccncc1)C(C)(C)N(Cc1ccccc1)C2=O` (stereo unspecified), the growth was 110% (inactive).
Next, `O=C(/C=C/c1ccc(F)cc1)c1ccc(O)cc1`: 83% (inactive).
